# Results from PubChem BioAssay AID1159580 (chemical genetic matrix, 2015).
# Several values for one entry are separate records, joined by “and”; a condition that tells them apart may be missing. Equal entries are not always repeated. The whole screen tested about 5,500 compounds, of which about 2,000 (36%) were called active. Another 18% or so got no clear call; they are omitted. Cut-off read from the data, not from the text of the source: active = normalized growth mostly below about 0.91 (no sharp cut-off); inconclusive = no clear call, values can overlap the other calls; inactive = mostly above about 0.92. This is one part of the list.
# Assay: chemical genetic growth profiling, strain panel (AID 1159580);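 note: tested at 20 µM; growth read once vehicle control cultures reached saturation at 30 °C; 1 = growth at the plate median or of vehicle wells; lower values mean less growth of the strain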
# Conditions: S. cerevisiae deletion strains, growth OD
compound,measurement,setting,value
O=C(O)c1cc2ccccc2c(Cc2c(O)c(C(=O)O)cc3ccccc23)c1O,normalized growth,"locus YAL021C, strain ccr4, stronger effect = lower value",0.967 (inactive)
same,normalized growth,"locus YAL026C, strain drs2, stronger effect = lower value",1.01 (inactive)
same,normalized growth,"locus YAL030W, strain snc1, stronger effect = lower value",0.994 (inactive)
same,normalized growth,"locus YBL061C, strain skt5, stronger effect = lower value",0.99 (inactive)
same,normalized growth,"locus YBR009C, strain hhf1, stronger effect = lower value",0.988 (inactive)
same,normalized growth,"locus YBR021W, strain FUR4, stronger effect = lower value",1.02 (inactive)
same,normalized growth,"locus YBR023C, strain chs3, stronger effect = lower value",0.996 (inactive)
same,normalized growth,"locus YBR171W, strain sec66, stronger effect = lower value",1 (inactive)
same,normalized growth,"locus YBR229C, strain ROT2, stronger effect = lower value",1.01 (inactive)
same,normalized growth,"locus YBR231C, strain swc5, stronger effect = lower value",0.977 (inactive)
same,normalized growth,"locus YBR279W, strain paf1, stronger effect = lower value",0.99 (inactive)
same,normalized growth,"locus YCL011C, strain gbp2, stronger effect = lower value",1 (inactive)
same,normalized growth,"locus YCL016C, strain dcc1, stronger effect = lower value",0.989 (inactive)
same,normalized growth,"locus YCL029C, strain bik1, stronger effect = lower value",1.01 (inactive)
same,normalized growth,"locus YCL061C, strain MRC1, stronger effect = lower value",1 (inactive)
same,normalized growth,"locus YCL069W, strain vba3, stronger effect = lower value",1 (inactive)
same,normalized growth,"locus YCR088W, strain abp1, stronger effect = lower value",1.01 (inactive)
same,normalized growth,"locus YDL005C, strain med2, stronger effect = lower value",1 (inactive)
same,normalized growth,"locus YDL035C, strain GPR1, stronger effect = lower value",1.01 (inactive)
same,normalized growth,"locus YDL040C, strain nat1, stronger effect = lower value",0.995 (inactive)
same,normalized growth,"locus YDL074C, strain BRE1, stronger effect = lower value",0.94 (inactive)
same,normalized growth,"locus YDL101C, strain DUN1, stronger effect = lower value",1 (inactive)
same,normalized growth,"locus YDL134C, strain PPH21, stronger effect = lower value",0.997 (inactive)
same,normalized growth,"locus YDL185W, strain tfp1, stronger effect = lower value",1.01 (inactive)
same,normalized growth,"locus YDL192W, strain arf1, stronger effect = lower value",1 (inactive)
same,normalized growth,"locus YDR001C, strain nth1, stronger effect = lower value",1.01 (inactive)
same,normalized growth,"locus YDR069C, strain doa4, stronger effect = lower value",0.989 (inactive)
same,normalized growth,"locus YDR101C, strain arx1, stronger effect = lower value",1.01 (inactive)
same,normalized growth,"locus YDR137W, strain rgp1, stronger effect = lower value",1.04 (inactive)
same,normalized growth,"locus YDR159W, strain sac3, stronger effect = lower value",0.97 (inactive)
same,normalized growth,"locus YDR162C, strain NBP2, stronger effect = lower value",0.985 (inactive)
same,normalized growth,"locus YDR195W, strain ref2",0.977 (inactive)
same,normalized growth,"locus YDR297W, strain sur2, stronger effect = lower value",0.995 (inactive)
same,normalized growth,"locus YDR318W, strain mcm21, stronger effect = lower value",0.988 (inactive)
same,normalized growth,"locus YDR334W, strain swr1, stronger effect = lower value",0.996 (inactive)
same,normalized growth,"locus YDR335W, strain msn5, stronger effect = lower value",1.01 (inactive)
same,normalized growth,"locus YDR388W, stronger effect = lower value",0.996 (inactive)
same,normalized growth,"locus YDR392W, strain spt3, stronger effect = lower value",0.911 (inactive)
same,normalized growth,"locus YDR502C, strain sam2, stronger effect = lower value",1 (inactive)
same,normalized growth,"locus YEL003W, strain gim4, stronger effect = lower value",1.02 (inactive)
same,normalized growth,"locus YEL037C, strain rad23, stronger effect = lower value",0.999 (inactive)
same,normalized growth,"locus YEL061C, strain CIN8 (second series), stronger effect = lower value",1 (inactive)
same,normalized growth,"locus YEL061C, strain CIN8, stronger effect = lower value",1.03 (inactive)
same,normalized growth,"locus YER015W, strain faa2, stronger effect = lower value",0.988 (inactive)
same,normalized growth,"locus YER016W, strain bim1, stronger effect = lower value",1 (inactive)
same,normalized growth,"locus YER110C, stronger effect = lower value",0.989 (inactive)
same,normalized growth,"locus YER111C, strain swi4, stronger effect = lower value",1.01 (inactive)
same,normalized growth,"locus YER155C, strain BEM2 (second series), stronger effect = lower value",0.962 (inactive)
same,normalized growth,"locus YER155C, strain BEM2, stronger effect = lower value",0.992 (inactive)
same,normalized growth,"locus YER167W, strain BCK2, stronger effect = lower value",1 (inactive)
same,normalized growth,"locus YFR010W, strain ubp6, stronger effect = lower value",1.01 (inactive)
same,normalized growth,"locus YGL078C, strain dbp3, stronger effect = lower value",1.01 (inactive)
same,normalized growth,"locus YGL086W, strain mad1, stronger effect = lower value",1 (inactive)
same,normalized growth,"locus YGL167C, strain pmr1, stronger effect = lower value",0.994 (inactive)
same,normalized growth,"locus YGL173C, strain kem1, stronger effect = lower value",0.997 (inactive)
same,normalized growth,"locus YGL227W, strain vid30, stronger effect = lower value",1 (inactive)
same,normalized growth,"locus YGL240W, strain doc1, stronger effect = lower value",0.96 (inactive)
same,normalized growth,"locus YGL248W, strain PDE1, stronger effect = lower value",0.998 (inactive)
same,normalized growth,"locus YGL253W, strain hxk2, stronger effect = lower value",1.01 (inactive)
same,normalized growth,"locus YGR078C, strain PAC10, stronger effect = lower value",0.996 (inactive)
same,normalized growth,"locus YGR135W, strain pre9, stronger effect = lower value",0.99 (inactive)
same,normalized growth,"locus YGR252W, strain gcn5, stronger effect = lower value",0.978 (inactive)
same,normalized growth,"locus YHR013C, strain ard1, stronger effect = lower value",0.966 (inactive)
same,normalized growth,"locus YHR027C, strain rpn1, stronger effect = lower value",1 (inactive)
same,normalized growth,"locus YHR030C, strain SLT2, stronger effect = lower value",1.01 (inactive) and 0.859 (inactive)
same,normalized growth,"locus YHR079C, strain IRE1 (second series), stronger effect = lower value",0.992 (inactive)
same,normalized growth,"locus YHR079C, strain IRE1, stronger effect = lower value",0.844 (active)
same,normalized growth,"locus YHR094C, strain hxt1, stronger effect = lower value",0.999 (inactive)
same,normalized growth,"locus YHR129C, strain ARP1, stronger effect = lower value",0.995 (inactive)
same,normalized growth,"locus YHR142W, strain chs7, stronger effect = lower value",1.02 (inactive)
same,normalized growth,"locus YHR200W, strain rpn10, stronger effect = lower value",0.991 (inactive)
same,normalized growth,"locus YIL066C, strain RNR3, stronger effect = lower value",0.986 (inactive)
same,normalized growth,"locus YIL073C, strain SPO22, stronger effect = lower value",1.02 (inactive)
same,normalized growth,"locus YIL125W, strain kgd1, stronger effect = lower value",0.994 (inactive)
same,normalized growth,"locus YIR030C, strain dcg1, stronger effect = lower value",1 (inactive)
same,normalized growth,"locus YJL092W, strain hpr5, stronger effect = lower value",1.01 (inactive)
same,normalized growth,"locus YJL095W, strain BCK1 (second series), stronger effect = lower value",0.992 (inactive)
same,normalized growth,"locus YJL095W, strain BCK1, stronger effect = lower value",0.99 (inactive) and 0.866 (active)
same,normalized growth,"locus YJL115W, strain asf1, stronger effect = lower value",1 (inactive)
same,normalized growth,"locus YJL129C, strain trk1, stronger effect = lower value",0.976 (inactive)
same,normalized growth,"locus YJL134W, strain LCB3, stronger effect = lower value",0.99 (inactive)
same,normalized growth,"locus YJL154C, strain vps35, stronger effect = lower value",1 (inactive)
same,normalized growth,"locus YJL164C, strain tpk1, stronger effect = lower value",0.99 (inactive)
same,normalized growth,"locus YJL166W, strain qcr8, stronger effect = lower value",0.992 (inactive)
same,normalized growth,"locus YJL168C, strain set2, stronger effect = lower value",0.977 (inactive)
same,normalized growth,"locus YJL187C, strain SWE1 (second series), stronger effect = lower value",1 (inactive)
same,normalized growth,"locus YJL187C, strain SWE1, stronger effect = lower value",1.02 (inactive)
